MLLE-PAM2 inh: inhibitors of PABP1 MLLE–PAM2 peptide binding, primary screen, biochemical, fluorescence polarization, FITC-PAM2, GST-MLLE; Polyadenylate-binding protein 1 (Homo sapiens), P11940; inhibition, % at 20 µM; 0.36% of 360,000 active; AID 588489, 2011; in the data active means inhibition above about 35%, passing the limit was not always enough
Target sequence (P11940 whole entry, looked up): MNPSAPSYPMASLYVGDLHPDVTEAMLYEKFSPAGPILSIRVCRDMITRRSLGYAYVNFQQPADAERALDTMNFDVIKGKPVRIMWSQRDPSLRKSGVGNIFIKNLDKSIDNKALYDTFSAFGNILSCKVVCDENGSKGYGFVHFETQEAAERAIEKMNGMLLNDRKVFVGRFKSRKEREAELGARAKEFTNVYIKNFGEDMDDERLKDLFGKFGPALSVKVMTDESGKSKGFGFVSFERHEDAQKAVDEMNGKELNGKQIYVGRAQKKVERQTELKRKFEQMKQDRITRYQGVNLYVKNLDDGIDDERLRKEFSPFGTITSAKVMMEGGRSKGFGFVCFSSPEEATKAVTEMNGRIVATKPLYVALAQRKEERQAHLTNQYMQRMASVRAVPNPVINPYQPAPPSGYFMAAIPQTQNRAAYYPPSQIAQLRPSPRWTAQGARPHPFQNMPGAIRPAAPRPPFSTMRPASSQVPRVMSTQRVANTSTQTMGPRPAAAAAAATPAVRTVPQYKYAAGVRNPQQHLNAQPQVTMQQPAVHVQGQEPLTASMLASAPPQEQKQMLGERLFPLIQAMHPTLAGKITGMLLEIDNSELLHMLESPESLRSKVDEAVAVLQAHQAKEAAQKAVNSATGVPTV
eIF4H FP inh: human eIF4H binding inhibitors, primary screen, translation initiation inhibitor project, biochemical, uHTS, fluorescence polarization | eIF4H fluorescence polarization binding assay | AID 2012, 2009 | 0.94% of 290,000 active | inhibition, % at 35 µM | Eukaryotic translation initiation factor 4H (Homo sapiens), Q15056;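 further: calls also rest on retests at 20 µM and on dose response follow-up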
ALR inh: inhibitors of human ALR sulfhydryl oxidase, primary screen, biochemical, H2O2 detection, HRP-luminol luminescence, single point. AID 485317, 2010. inhibition, % (concentration not given with the values). 3.8% of 290,000 active. purified ALR, DTT oxidation. FAD-linked sulfhydryl oxidase ALR (Homo sapiens), P55789;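 active means mean replicate inhibition above about 79%, with every replicate also reaching it, limit read from the data; inconclusive means only one of the two criteria met; inactive means mean below limit and not every replicate reaching it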
UBC9 SUMO inh: inhibitors of in vitro SUMOylation cascade, primary screen, biochemical, HTRF, uHTS; SUMO-conjugating enzyme UBC9 (Homo sapiens), P63279; HTRF SUMOylation assay, SAE1/SAE2 + UBC9; inhibition, % at 35 µM; 0.36% of 290,000 active; in the data active means inhibition above about 50%, passing the limit was not always enough; inconclusive means no clear call, values can overlap the other calls
Efflux pump inh: inhibitors of Candida efflux pumps in yeast, primary screen, S. cerevisiae, Nile Red, multiplex; S. cerevisiae Candida pump triplex; inhibition, % at 10 µM; 0.44% of 330,000 active;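 active means plate passing quality check with inhibition over a set limit, or well fluorescence over plate mean plus 4 SD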;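 further: Nile Red retained in pooled yeast measured as flow cytometry median fluorescence; higher means more Nile Red kept so more efflux inhibition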
PABP polyA inh: PABP poly(A) RNA binding inhibitors, primary screen, biochemical, fluorescence polarization, uHTS | Polyadenylate-binding protein 1 (Homo sapiens), P11940 | inhibition, % at 35 µM | 1% of 290,000 active;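 further: calls also rest on retests at 20 µM and on dose response follow-up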
Of the large screens only hits and unclear results are named; the others gave an inactive call. In the library only some 4.7% were active in any assay of this set; here they are far more common. Unless noted, how the calls were made is not given here.

COc1ccccc1CN(C)C(=O)c1cc(S(=O)(=O)N2CCCCCC2)ccc1OC	none (no result: eIF4H FP inh, ALR inh, UBC9 SUMO inh, Efflux pump inh, PABP polyA inh)
CCn1ccnc1CNC(=O)CC1C(=O)NCCN1CC(c1ccccc1)c1ccccc1 (stereo not given)	none
O=C(O)CCCN1C(=O)C(=O)/C(=C(/O)c2ccc(Cl)cc2)C1c1ccccc1 (stereo not given)	MLLE-PAM2 inh 51
Cc1c(NC(=S)N/N=C/c2ccc(N(C)C)cc2)c(=O)n(-c2ccccc2)n1C	ALR inh 99
CCCc1ccc(OC(=O)c2ccc(O)cc2Cl)cc1	none
c1ccc2nc(N3CCCC3)c(N3CCCCC3)nc2c1	none (no result: eIF4H FP inh, ALR inh, UBC9 SUMO inh, Efflux pump inh, PABP polyA inh)
CC(=O)c1ccccc1NC(=O)COC(=O)/C=C/c1ccc(C)o1	ALR inh 96
O=C(Nc1cccs1)Nc1c(F)c(F)c(F)c(F)c1F	MLLE-PAM2 inh 43
Cc1ccc(C(c2nc3ccccc3[nH]2)n2c(-c3ccccc3)nc3ccccc32)cc1 (stereo not given)	none (no result: eIF4H FP inh, ALR inh, UBC9 SUMO inh, Efflux pump inh, PABP polyA inh)
CNC(=O)c1ccc(-n2cccn2)nc1	none
CCc1cccc(OCC2Cn3c(nc4c3c(=O)[nH]c(=O)n4C)O2)c1 (stereo not given)	none
Cc1nc(-c2cccc(S(=O)(=O)N3CCOCC3)c2)cs1	ALR inh 98.9
O=C(CC1S/C(=N/N=C/C=C/c2ccccc2)NC1=O)Nc1ccc(Cl)c(Cl)c1 (stereo not given)	UBC9 SUMO inh 67.9
COc1ccc(/C=N/N2CCN(Cc3ccc(C)cc3)CC2)cc1Br	none
O=C(CN(C(=O)CCC(=O)Nc1nccs1)c1ccc2c(c1)OCO2)NCc1ccccc1	none
COc1cc(/C=C2/SC(=S)N(CCC(=O)Nc3cccnc3)C2=O)cc(OC)c1OC	none (no result: eIF4H FP inh, ALR inh, UBC9 SUMO inh, Efflux pump inh, PABP polyA inh)
Cc1ccc(Cl)cc1NC(=O)c1cccc(OC(F)F)c1	none
COc1ccc(N2CCN(C(=O)c3ccc(SC)cc3OC)CC2)cc1	ALR inh 85.5
O=C(CSCc1ccccc1Cl)N/N=C/c1ccco1	none
Cc1ccc(NC(=O)COC(=O)c2ccco2)cc1S(=O)(=O)N1CCOCC1	none (no result: eIF4H FP inh, UBC9 SUMO inh, PABP polyA inh)
CCN(CC)CCn1c2c(c(SCC(=O)Nc3cccc4ccccc34)nc1=O)CCCC2	ALR inh 96 (no result: eIF4H FP inh, UBC9 SUMO inh, PABP polyA inh)
COc1ccc(-n2nc(C(=O)NCC(=O)NCCCN3CCOCC3)c3ccccc3c2=O)cc1	none
ONc1cccnc1-n1nc(C(F)(F)F)cc1C(F)(F)F	eIF4H FP inh 63.6 (no result: MLLE-PAM2 inh)
COc1cc(C#N)c(N=C(SCC#N)N2CCOCC2)cc1OC	ALR inh 98
O=S(=O)(c1cccc(-c2csc(-c3cccnc3)n2)c1)N1CCCCC1	ALR inh 97.9
Cc1sc2nc(SCC(=O)NCc3ccco3)n(C)c(=O)c2c1C	none
NC(=O)C1(c2ccccc2)OC1c1ccccc1 (stereo not given)	none (no result: eIF4H FP inh, UBC9 SUMO inh, PABP polyA inh)
CCn1c(CN2CCCCCC2=O)nnc1SCc1cnc(-c2ccccc2)s1	ALR inh 98.6
O=C1NCCNC1c1ccccc1 (stereo not given)	none (no result: eIF4H FP inh, ALR inh, UBC9 SUMO inh, Efflux pump inh, PABP polyA inh)
CCOc1ccc(/C=N/N2C(C)CCCC2C)cc1OC (stereo not given)	none (no result: ALR inh)
O=c1c(C=NCc2cccnc2)c(C(F)(F)F)[nH]n1-c1nc2ccccc2s1	ALR inh 99.0
O=C(O)c1ccc(N/N=C/C2=C(N3CCOCC3)C(=C\c3ccccc3)/CC2)cc1	ALR inh 97.0
CCOC1=C2CN(S(=O)(=O)c3ccc(C)cc3)[C@H](c3ccccc3)C[C@H]2[C@H]2C(=O)N(c3ccccc3)C(=O)[C@H]2C1	none (no result: eIF4H FP inh, ALR inh, UBC9 SUMO inh, Efflux pump inh, PABP polyA inh)
O=C(c1ccccc1)N1CCN(c2ccc(NCc3ccc4c(c3)OCO4)cc2)CC1	ALR inh 88.8
COc1ccc(-n2cnnc2SCc2cnc(-c3ccccc3)s2)cc1	ALR inh 98.5
CCC(=O)Nc1cccc2cccnc12	none
COc1ccc(OC)c(-c2csc(NC(=O)CSc3nnnn3C)n2)c1	none (no result: eIF4H FP inh, UBC9 SUMO inh, PABP polyA inh)
COc1ccc(-c2csc3[nH]c(=S)n(-c4ccccc4)c(=O)c23)cc1OC	ALR inh 83
CCOC(=O)C1=C(c2ccccc2)N=c2s/c(=C\c3cc(OC)c(OC)c(OC)c3)c(=O)n2C1c1cccs1 (stereo not given)	eIF4H FP inh inconclusive, PABP polyA inh 79.6
CC(C)c1ccc(/C=N/Nc2ccc(C(=O)O)cc2)cc1	ALR inh 98
CCOC(=O)c1cc(CC)sc1/N=C/C1=C(O)CC(C)(C)CC1=O	none
CCCCSc1nnc(CCNC(=O)OC(C)(C)C)o1	none
Cc1ccc(NC(N)=S)cc1	none
Cc1ccc(S(=O)(=O)N2CCOCC2)cc1NC(=O)COC(=O)Cc1cccs1	none (no result: eIF4H FP inh, UBC9 SUMO inh, PABP polyA inh)
Nc1ccc(Nc2ccccc2)c(Cl)c1	ALR inh 99.6
COc1ccc(-n2cnc3cc(NCc4cccs4)ccc32)cc1	ALR inh 95.4
CCc1ccc(NC(=O)CSc2ccc(-c3ccco3)nn2)cc1	ALR inh 98
CCOc1cc(C2C3=C(CCCC3=O)NC3=C2C(=O)CCC3)ccc1OCCO	MLLE-PAM2 inh 40.7
CN(C)C(=O)c1ccc(NC(=O)c2cc(-c3ccco3)nc3ccccc23)cc1	eIF4H FP inh 77, PABP polyA inh 40
CCCn1c(N)c(C(=S)NC(=O)C2CC2)c(=O)n(C)c1=O	MLLE-PAM2 inh 41 (no result: ALR inh, Efflux pump inh)
O=C(O)/C=C/c1cn(Cc2ccccc2)nc1-c1cccnc1	none
Cc1nc2sccn2c(=O)c1S(=O)(=O)Nc1ccc(N2CCOCC2)cc1	none (no result: eIF4H FP inh, ALR inh, UBC9 SUMO inh, Efflux pump inh, PABP polyA inh)
CCOC(=O)C1=C(C)NC2=C(C(=O)CC(C)(C)C2)C1c1ccc(O)c(OCC)c1 (stereo not given)	none
CN(Cc1cnc2nc(N)nc(N)c2n1)c1ccc(C(=O)NC(CCC(=O)O)C(=O)O)cc1 (stereo not given)	MLLE-PAM2 inh 67 (no result: eIF4H FP inh, ALR inh, UBC9 SUMO inh, Efflux pump inh, PABP polyA inh)
COc1ccccc1CN(C)C(=O)C1COc2ccccc2O1 (stereo not given)	ALR inh 100
COc1ccc(Cn2nnnc2C(c2cccs2)N2CCN(c3ccccc3)CC2)cc1 (stereo not given)	none
CCOc1ccc(/C=C2/SC(=S)N(C(C(=O)O)c3ccccc3)C2=O)cc1OCC (stereo not given)	none (no result: ALR inh, Efflux pump inh)
CC1(C)Cc2c(cnn2-c2ccc(F)cc2)C(NC(=O)c2ccc(=O)oc2)C1 (stereo not given)	none
COc1cnc(SCC(=O)O)[nH]c1=O	PABP polyA inh 82
CC(=O)c1cccc(NC(=O)CSc2nc3ccccc3c(=O)n2CCCN2CCOCC2)c1	none (no result: eIF4H FP inh, UBC9 SUMO inh, PABP polyA inh)
CCC(Oc1ccccc1)C(=O)Nc1nnc(C)s1 (stereo not given)	none
O=C(CSc1ncc(-c2ccccc2)[nH]1)Nc1cccc(O)c1	ALR inh 99
O=C(O)CCCN1C(=O)/C(=C\C(Cl)=C\c2ccccc2)SC1=S	ALR inh 97.9
O=C(/C=C/c1ccc(O)c(O)c1)OC1C(O)CC(OC(=O)/C=C/c2ccc(O)c(O)c2)(C(=O)O)CC1O (stereo not given)	ALR inh 99
